Most compounds without a hit are left out; they make up all but 6.5% or so of the library.
Marburg entry inh = blocks Marburg virus binding to or entry into cells | Marburg virus pseudotyped entry inhibition, cell reporter | Potency, µM (top dose mostly 37.8 µM), hits mostly inhibitors | actives 1.8% (n = 300,000) | AID 540276; calls by dose curve; tested in HEK293 cells
Lassa entry inh = blocks Lassa virus binding to or entry into cells. Lassa virus pseudotype entry inhibition, cell reporter. Potency, µM (doses to about 37.9 µM), most hits filed as inhibitors. actives 1.2% (n = 300,000); calls by dose curve; tested in HEK293 cells; further: nearly all actives have a fitted effect of over 50% in size
VACV Venus inh = inhibitors of vaccinia virus (Venus reporter); Vaccinia virus Venus reporter expression, fluorescence; Potency, µM (titrated, usually from 36.5 µM), usual class: inhibitors; actives 0.46% (n = 330,000); AID 720580; calls by dose curve; tested in A549 cells; further: nearly all actives have a fitted effect of over 30% in size
HCMV antiviral = blocks human cytomegalovirus replication. AID 1259415. HFF cells, HCMV-luciferase reporter, 72 h; active compounds read low. activity change, negative = inhibition, % at 57.5 µM. actives 4.5% (n = 410,000); in the data active means activity change below about -60%; inconclusive means no clear call, values can overlap the other calls; inactive means above about -39%
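Cell-based, HFFs, 1000 cells/well, 16 h 37C; cpds in DMSO + HCMV-luc, MOI 1 PFU/cell; 72 h 37C; OneGlo luminescence after 5 min RT; norm. to buffer vs Salinomycin 10uM.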
VACV mCherry inh = inhibitors of vaccinia virus infection (mCherry reporter signal); Vaccinia virus mCherry reporter infection, fluorescence; Potency, µM (doses to about 36.5 µM), hits mostly inhibitors; actives 0.63% (n = 310,000); AID 720579; calls by dose curve; tested in A549 cells; further: nearly all actives have a fitted effect of over 35% in size
FMDV inh = foot and mouth disease virus antiviral activity; actives 1.2% (n = 410,000); AID 1159524; Potency, µM (series often up to 57.9 µM), hits mostly inhibitors; FMDV antiviral cell-based qHTS; calls by dose curve; tested in HEK293T cells; further: read-out not given here; nearly all actives have a fitted effect of over 45% in size
A number is an active result; 0 = inactive; ? = inconclusive; - = no result shown; [ ] = dose if it differs, or a comment.

SMILES	Marburg entry inh	Lassa entry inh	VACV Venus inh	HCMV antiviral	VACV mCherry inh	FMDV inh
Cn1cnc([N+](=O)[O-])c1S(=O)(=O)Oc1ccccc1	?	?	0	0	0	25µM
Clc1ccc(N2C[C@H]3CC[C@@H](C2)N3)nn1	0	-	-	-	-	-
CCC1=Nc2cc(C(=O)NCc3ccco3)ccc2Sc2ccc(C)cc21	0	?	?	-75.4	0	0
COc1ccc(C2Sc3ccccc3N(CCN(C)C)C(=O)[C@@H]2OC(C)=O)cc1 (some centres not stated)	?	-	0	-	0	0
CC(=O)C1=C(O)C2(C)c3c(O)c(C)c(O)c(C(C)=O)c3OC2CC1=O (configuration not stated)	-	-	?	?	?	10µM
O=C(Nc1cccnc1)c1cc(Br)c(Br)s1	0	0	0	0	0	0
C/C(=N\N1CCCCC1c1cccnc1)c1c(O)n(C2CCCCC2)c(=S)[nH]c1=O (configuration not stated)	15µM	?	0	-103	?	0
Cc1noc(/C=C/c2cccnc2)c1[N+](=O)[O-]	-	-	-	-98.0	-	14.1µM
c1ccc2c(-c3cncc4ccccc34)cncc2c1	13µM	?	0	0	0	0
CC(=NNC(=S)N1CCCCCC1)c1cccc2cccnc12	?	?	?	-75	?	0
O=C(CSc1nnc(-c2ccc(F)cc2)c2ccccc12)Nc1c(F)cccc1F	0	?	-	-83.2	-	0
Cc1ccc(CN2CCCn3nc(C(=O)NCc4ccc(OC(C)C)cc4)cc3C2=O)cc1	-	?	0	0	0	0
Cc1cccc2cc(CN(Cc3ccccc3)Cc3nnnn3Cc3ccccc3)c(=O)[nH]c12	-	-	0	-	0	-
CCCOc1ccc(C2NC(=S)NC(C)=C2C(=O)c2ccccc2)cc1OC (configuration not stated)	14.6µM	0	-	?	-	0
Cc1ccc2c(c1)C(=O)C(=O)N2CCCOc1ccccc1C	-	-	-	0	-	0
CC[C@@H](C)CCCCC(=O)N[C@@H](CCNCS(=O)(=O)O)C(=O)N[C@H](C(=O)N[C@@H](CCNCS(=O)(=O)O)C(=O)N[C@H]1CCNC(=O)[C@H]([C@@H](C)O)NC(=O)[C@H](CCNCS(=O)(=O)O)NC(=O)[C@H](CCNCS(=O)(=O)O)NC(=O)[C@H](CC(C)C)NC(=O)[C@@H](CC(C)C)NC(=O)[C@H](CCNCS(=O)(=O)O)NC1=O)[C@@H](C)O	-	-	0	-	0	0
Cc1ccc(N2CCN(C(=O)C3CCCN(c4ncnc5c4nc4n5CCCCC4)C3)CC2)c(C)c1 (configuration not stated)	-	-	-	0	-	?
O=C(COc1ccccc1-c1ccccc1)N/N=C/c1cccc2ccccc12	?	?	?	-82	?	?
COc1cc2c(C(=O)NCc3ccc4c(c3)OCO4)cn(C)c(=O)c2cc1OC	0	0	0	0	0	0
O=S(=O)(Nc1ncccn1)c1ccc(NC(=S)Nc2ccc(Cl)cc2)cc1	-	-	-	-64	-	0
CNc1nc2cnc(Nc3cccc(F)c3)cc2n1CCOC	-	-	-	0	-	-
O=C1[C@H](Cc2ccccc2)NC/C=C\C[C@@H](c2ccc(Cl)cc2)N1Cc1ccccc1	-	-	0	-	0	-
Cc1ccc(O)c(C(=O)c2cnc3c(c2)COc2ccccc2-3)c1	0	0	0	-66	0	0
O=[N+]([O-])c1ccc(C(O)CN2CCOCC2)cc1 (configuration not stated)	0	0	0	0	0	0
CCOc1ccc(/C=C/C(=O)c2cc(Br)ccc(=O)c2O)cc1	?	?	0	0	0	?
SMILES	Marburg entry inh	Lassa entry inh	VACV Venus inh	HCMV antiviral	VACV mCherry inh	FMDV inh
Cc1c(C(=O)N(C)Cc2cccc(F)c2)oc2c(Cl)cccc12	?	?	0	0	0	7.1µM
CCOC(=O)c1ccc(N2C(=O)c3n[nH]c(C)c3C2c2ccc(CC)cc2)cc1 (configuration not stated)	?	0	0	0	0	?
CC(C)C(=O)N[C@H]1CCCN1C(=O)C=Cc1ccccc1	0	?	-	-	-	-
CCOc1ccc(CNC(=O)CCS(=O)(=O)c2cc3c(cc2Cl)NC(=O)CO3)cc1OC	-	0	0	0	0	0
Cc1ccccc1S(=O)(=O)Cc1ccc(C(=O)N2CCN(c3cccc(C)c3C)CC2)o1	?	3.5µM	?	0	0	25µM
C/C(Cn1nnc([N+](=O)[O-])n1)=N\NC(=O)c1ccccc1	?	0	13µM	0	?	-
CC(=O)c1c(C)n(Cc2ccccc2Cl)c2ccc(O)cc12	0	0	0	-62	0	?
C/C(=N\NC(=O)CNc1cccc(C)c1)c1ccc(Br)s1	0	0	0	-61.9	0	0
CC#CCN1c2ccccc2[C@]23CCC(=O)N(CCCOC(C)C)C2=NC(C(=O)OC)=C(C(=O)OC)[C@H]13	0	-	-	-	-	-
COc1ccc(/C=N/NC(=O)CN(c2ccc(OC)cc2)S(=O)(=O)c2ccccc2)cc1	-	-	-	0	-	0
Cc1[nH]c(=O)c(C(=O)/C=C/c2ccccc2F)c2c1CCCC2	12µM	10µM	-	-102	-	14µM
O=C(Nc1cccc(NC(=O)c2ccccc2Cl)c1)c1ccc([N+](=O)[O-])o1	?	?	?	-97.8	7.94µM	0
CSCC[C@@H](C(=O)NCCCCCCCCCCC(=O)N1CCN(C(=O)OC(C)(C)C)CC1)n1cc(CCO)nn1	-	-	0	0	0	?
Cc1cc(/C=N/O)c(C)n1-c1ccccc1	?	0	0	0	0	0
CC1CC(CCN)(c2ccccc2)C(C)CN1C (configuration not stated)	4µM	0	0[7.34 µM]	?	0[7.34 µM]	0
O=C(Nc1ccc(CN2CCCCC2)cc1)Nc1ccc(Br)cc1Cl	10µM	?	0	-62	0	0
CC(=O)C1=C(c2ccc(Cl)c(Cl)c2)N(C(C)=O)n2cnnc2S1	-	?	0[7.34 µM]	-99	?	?
CCOC(=O)c1c(Nc2ccc(O)cc2)nnc(-c2ccccc2)c1-c1ccccc1	?	?	0	0	0	0
Cc1ccc(-n2cnc3c(sc4nc(N5CCOCC5)c5c(c43)CCCC5)c2=O)cc1	-	-	-	0	-	?
O=C(Nc1cccc2ccccc12)c1ccc([N+](=O)[O-])s1	0	?	?	-98	?	0
Cc1ccc(-c2nc(CN3CCN(C(=O)C4CCCO4)CC3)cs2)cc1 (configuration not stated)	18µM	?	0	-71	0	?
COC(=O)[C@@H]1CCCN1Cc1ccc2c(c1)CN(Cc1cc(OC)c3c(c1)OCO3)CCO2	-	-	0	-	0	0
COc1ccc(CCNS(=O)(=O)c2cc(-c3onc(C)c3C)ccc2OC)cc1OC	-	0	0	0	0	0
NC(=O)[C@@H]1CCCN1C(=O)CC1(c2cccc(F)c2)CC(=O)N(C2CCCC2)C1=O (some centres not stated)	-	-	0	-	0	0
CCc1ccc2oc(-c3cc(N)ccc3O)nc2c1	?	?	0	0	-	25µM
COc1ccc(C(=O)Oc2ccc(F)cc2C(=O)/C=C/c2ccc(OC)c(OC)c2)cc1	0	?	0	?	0	40µM
Cc1ccc(NC(=O)Cn2nnc(-c3ccccc3NC(=O)c3cccs3)n2)cc1	?	0.58µM	?	?	0	0
CN1C(=O)/C(=C/C=C/c2ccco2)C(=O)NC1=S	-	-	0	0	0	?
CCOc1ccccc1NC(=O)CSc1nc2ccccc2c2nc(CCn3cncc3C)nn12	-	?	?	-65	0	0
